# Experimental data as given in PubChem BioAssay AID818 (SRMLSC, 2007).
# The campaign covered roughly 140,000 compounds. About 2,100 (1.5%) were called active. The sample holds actives, similar compounds and a random draw of the others, so the mix is not that of the screen. Unmarked numbers belong to inactive results.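 Rule for the calls: active = viability at or under a set limit, the compound median less 4 SD (cut at about 6% in these data); inactive = the rest.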
# Experiment: primary screen for growth suppressors in beta-catenin knockout HCT116 cells (colon tumor, human) (AID 818);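 note: 0% = Hyamine 1622 control at 20 µM and 100% = untreated cell control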
# Conditions: CellTiter-Glo, 60 h, at 10 µM, active compounds read low
row,SMILES,viability
1,COc1cccc(/C=N/NC(=O)CNC(=O)c2ccc(S(=O)(=O)N3CCOCC3)cc2)c1OC,90.8%
2,COCCNc1nc(N)c([N+](=O)[O-])c(NCCO)n1,98.5%
3,CCCC1OC23CCCCC2C(C#N)(C#N)C1(C#N)C(=N)O3 (stereo not given),85.5%
4,Cc1ccc(-n2[nH]c(C)c(/C=N/NC(=O)c3cccc([N+](=O)[O-])c3)c2=O)cc1C,3.51% (active)
5,COc1ccc(/C=C(/NC(=O)c2ccc(C)cc2)c2nc3ccccc3[nH]2)cc1OC,87.3%
6,O=C(Cc1cccc2ccccc12)NCCC1=CCCCC1,85.5%
7,COc1ccc2nc(Nc3nc4ccc(NC(C)=O)cc4s3)sc2c1,2.25% (active)
8,CCn1c(SCc2ccc(C)cc2)nnc1-c1nn(-c2ccccc2)ccc1=O,103%
9,Cc1ccc(C(=O)N/C(=C/c2cccnc2)C(=O)O)cc1,87.7%
10,Cc1ccc(-c2nc3c(cnn3-c3ccccc3)c(=O)o2)cc1,95.4%
11,Cc1ccnc(NS(=O)(=O)c2ccc(NC(=O)c3ccc(S(=O)(=O)N4CCOCC4)cc3)cc2)n1,97%
12,CCCC(NS(=O)(=O)c1ccc(OC)cc1)C(=O)O (stereo not given),92.4%
13,Oc1c(Cl)cc(Cl)c(Cl)c1Cc1c(O)c(Cl)cc(Cl)c1Cl,4.83% (active)
14,Cc1c(/C=N/N2C(=O)C3C4C=CC(C4)C3C2=O)c2ccccc2n1C (stereo not given),90.7%
15,COc1ccc(NC(C(=O)Nc2cccc(C(C)=O)c2)c2ccccc2)cc1 (stereo not given),84.6%
16,CC(C)(C)SCCNC(=O)c1cccc([N+](=O)[O-])c1,97.8%
17,O=C(c1ccc(CSc2ccccc2)cc1)N1CCCCCC1,65.2%
18,N#CCSc1nc2ccccc2c(=O)n1-c1ccccc1,101%
19,CC1CCN(c2ccc(C(=O)NCc3ccc4c(c3)OCO4)cc2[N+](=O)[O-])CC1,94.5%
20,COc1cc2c(cc1OC)C(C(C)C)=NC(C)(C)C2,95.1%

row,SMILES,viability
1,FC(F)Oc1ccccc1NC(=S)Nc1cccc(Cl)c1Cl,94.2%
2,Cc1nc(Cl)c2oc3ccccc3c2n1,2.84% (active)
3,O=C(c1ccc(S(=O)(=O)c2ccccc2)cc1)N1CCCCCC1,93.2%
4,CSc1nc(-c2ccccc2)nc(C(Cl)Cl)n1,3.63% (active)
5,O=C(O)C1CC=C(Cl)CC1C(=O)NCc1ccccc1 (stereo not given),90%
6,CCOC(=O)c1c(C)[nH]c(=S)c(C#N)c1-c1ccccc1,101%
7,O=c1[nH]n(-c2cccc(Cl)c2)c2ncccc12,85.9%
8,O=C(c1cccc2ccccc12)N1CCN(c2ccccc2F)CC1,83.3%
9,C/C(=N/NC(=O)CSc1ccccn1)c1ccc([N+](=O)[O-])cc1,94.1%
10,CC(NC(=O)C(=O)NN=C1CCC(C(C)(C)C)CC1)c1ccccc1 (stereo not given),98.5%
11,CC(CC(=O)Nc1cc(C(F)(F)F)ccc1Cl)c1ccccc1 (stereo not given),61.2%
12,CCCNC(=O)OC[C@H]1O[C@H](CCO/N=C/[C@@H](NS(=O)(=O)c2ccc(C)cc2)[C@H](C)/C=C/CC(=O)OC)C=C[C@@H]1Oc1ccc(OC)cc1,0.62% (active)
13,COc1cc(NC(=O)Nc2ccc(C)cc2)cc([N+](=O)[O-])c1,86.1%
14,Cc1ccc(Sc2ccncc2S(N)(=O)=O)cc1,87.3%
15,NC1=NC(=O)S/C1=C\c1ccc(O)cc1,78.6%
16,Cc1ccc(C(CC(=O)O)Nc2nc(N3CCCCC3)nc(N3CCCCC3)n2)cc1 (stereo not given),97.6%
17,CCOc1ccc(NC(=O)CCC(=O)n2nc(C)cc2C)cc1,96.2%
18,Cc1ccc(Cl)cc1N1CCN(C(=O)c2cccc3c(=O)c(C)c(-c4ccccc4)oc23)CC1,1.34% (active)
19,Cc1cc(N2CCOCC2)nc(-c2ccc(Br)cc2)n1,82.4%
20,Cc1nc(N2CCCC2C(=O)O)c2oc3ccccc3c2n1 (stereo not given),95.6%

row,SMILES,viability
1,O=C(O)c1cccc(S(=O)(=O)Nc2ccc(O)cc2Sc2nc3ccccc3s2)c1,91.9%
2,O=c1c2sccc2nc(SCc2cc(=O)n3ccccc3n2)n1-c1ccc(Br)cc1,59.1%
3,Cc1ccc(/C=N/NC(=O)C2=NNC(c3ccccc3)(c3ccccc3)C2)c(O)c1,4.68% (active)
4,CN1CCN(CC(=O)Nc2sc3c(c2C#N)CCC(C(C)(C)C)C3)CC1 (stereo not given),3.32% (active)
5,Cc1cc(Br)ccc1SCC(=O)OCC(=O)NCc1ccc2c(c1)OCO2,85.9%
6,COc1ccc(NC(=S)NCc2cccs2)c(OC)c1,96%
7,COC(=O)c1cc(NC(=O)Cc2ccccc2[N+](=O)[O-])ccc1Cl,80.7%
8,NC(N)=N/N=C/c1ccc(OCc2ccc(Cl)cc2Cl)cc1,1.64% (active)
9,CNC(=O)c1csc(-c2ccccc2)n1,96.8%
10,O=C(Nc1ccccc1)/C(=C/c1ccc([N+](=O)[O-])cc1)NC(=O)c1ccccc1,87.1%
11,CCN1CCCC1CNc1ncnc2c1[nH]c1ccc(F)cc12 (stereo not given),82.2%
12,CN(C)C(=O)c1ccc2c(c1)C1C3CCC(C3)C1C(c1ccccc1)N2 (stereo not given),83.3%
13,Cc1[nH]n(-c2ccc(Cl)cc2)c(=O)c1/C=N/n1c(C)nc2ccccc2c1=O,22.4%
14,Cc1ccc(C(=O)NCC2CCCO2)o1 (stereo not given),106%
15,CCC(C)(C(=O)Nc1ccccc1C)N(C(=O)CNC(C)=O)c1ccc(C)cc1 (stereo not given),92.2%
16,Fc1ccc2[nH]c3c(N4CCSCC4)ncnc3c2c1,5.04% (active)
17,O=C(CSc1nc2ccccc2[nH]1)c1cccs1,78.2%
18,Nc1ccc(Nc2ccccc2)cc1,5.41% (active)
19,CCOc1ccc(NC(=O)CN2CCN(CC(=O)Nc3ccc(OC)cc3)CC2)cc1,85.4%
20,Cc1ccccc1OC/C(O)=C(\C#N)c1nc2ccccc2[nH]1,78.6%
